Test results from PubChem BioAssay (Tox21).
Results filed as inconclusive are left out. Active and inactive are the calls of the source. Unless noted, the call rests on the fitted dose curve; in most records, active means well fitted curve in the direction sought with a large enough effect in the repeat runs; inconclusive means weak or mixed curves; inactive means no such curve, though single readings can be large; an effect the other way counts as inactive or inconclusive.

Key:
[1] = qHTS assay to identify small molecule antagonists of the thyroid receptor (TR) signaling pathway - cell viability counter screen (AID 743064); further: nearly all actives have a fitted effect of over 50% in size
Outline: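 Fluorescence from CellTiter-Fluor, added after 23.5 h exposure at 37 °C, reported viability of GH3.TRE-Luc cells co-treated with compound and 1 nM T3. Measured in the same wells as the luciferase TR readout.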

[2] = test system: thyroid hormone receptor (rat, GH3 cells); test: qHTS assay to identify small molecule agonists of the thyroid receptor (TR) signaling pathway (AID 743066; calls by dose curve)
[3] = target: Estrogen receptor (Homo sapiens) (UniProt P03372); test: qHTS assay to identify small molecule antagonists of the estrogen receptor alpha (ER-alpha) signaling pathway (AID 743069; active means well fitted curve in the direction sought with a large enough effect in the signal ratio in the repeat runs, not every such curve was filed as active; the % refers to the signal ratio)
Chain of Estrogen receptor (Homo sapiens) (P03372 whole entry, looked up): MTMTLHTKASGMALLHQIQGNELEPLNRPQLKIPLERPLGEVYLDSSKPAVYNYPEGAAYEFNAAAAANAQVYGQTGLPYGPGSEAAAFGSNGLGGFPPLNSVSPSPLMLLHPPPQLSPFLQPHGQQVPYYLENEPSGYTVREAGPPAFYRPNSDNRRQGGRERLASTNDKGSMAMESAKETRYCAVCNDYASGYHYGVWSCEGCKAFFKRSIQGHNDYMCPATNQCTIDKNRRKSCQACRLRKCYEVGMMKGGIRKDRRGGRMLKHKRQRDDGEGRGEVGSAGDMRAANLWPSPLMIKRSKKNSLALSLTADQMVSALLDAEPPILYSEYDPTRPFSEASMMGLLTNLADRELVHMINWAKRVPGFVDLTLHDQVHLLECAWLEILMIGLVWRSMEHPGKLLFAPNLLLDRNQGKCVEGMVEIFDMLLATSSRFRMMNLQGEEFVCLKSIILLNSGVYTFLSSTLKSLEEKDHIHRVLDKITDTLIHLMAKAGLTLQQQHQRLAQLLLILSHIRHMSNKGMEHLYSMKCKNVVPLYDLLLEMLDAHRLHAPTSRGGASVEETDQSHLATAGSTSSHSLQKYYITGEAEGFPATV
Outline: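 Antagonist mode: compounds in DMSO were co-added with 17beta-estradiol to ER-alpha-bla HEK293 cells (2% charcoal-stripped serum) and left 18 h at 37C. Reporter inhibition was measured as FRET fluorescence after 2 h LiveBLAzer substrate at room temperature.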

[4] = qHTS assay to identify small molecule antagonists of the estrogen receptor alpha (ER-alpha) signaling pathway - cell viability counter screen (AID 743074; calls by dose curve;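 further: HEK293 cells carrying ER-alpha-UAS-bla reporter stimulated with 17beta-estradiol; nearly all actives have a fitted effect of over 45% in size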)
[5] = target: Estrogen receptor (Homo sapiens) (UniProt P03372); test: qHTS assay to identify small molecule agonists of the estrogen receptor alpha (ER-alpha) signaling pathway (AID 743075; calls by dose curve;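 further: HEK293 GripTite cells with ER-alpha and UAS-driven beta-lactamase reporter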)
[6] = target: Estrogen receptor (Homo sapiens) (UniProt P03372); test: qHTS assay to identify small molecule agonists of the estrogen receptor alpha (ER-alpha) signaling pathway using the BG1 cell line (AID 743079); further: nearly all actives have a fitted effect of over 20% in size
[7] = qHTS assay to identify small molecule antagonists of the estrogen receptor alpha (ER-alpha) signaling pathway using the BG1 cell line (AID 743080; calls by dose curve;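 further: BG1 cells stimulated with 17beta-estradiol alongside compound; series mostly up to about 70 µM; nearly all actives have a fitted effect of over 25% in size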)
Outline: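 After 5 days in phenol-red-free 10% charcoal-stripped FBS medium, BG1-Luc-4E2 cells were seeded, left 24 h at 37 C, co-treated with compounds and 17beta-estradiol for 21.5 h, then assayed for viability and luciferase.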

[8] = qHTS assay to identify small molecule antagonists of the estrogen receptor alpha (ER-alpha) signaling pathway using the BG1 cell line - cell viability counter screen (AID 743081);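 further: compound given together with 17beta-estradiol as the ER stimulus; series mostly up to about 70 µM; nearly all actives have a fitted effect of over 45% in size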
Aromatase (Homo sapiens) = Aromatase (Homo sapiens) (UniProt P11511); test: qHTS assay to identify aromatase inhibitors (AID 743083); further: series mostly up to about 70 µM; nearly all actives have a fitted effect of over 55% in size
Chain of Aromatase (Homo sapiens) (P11511 whole entry, looked up): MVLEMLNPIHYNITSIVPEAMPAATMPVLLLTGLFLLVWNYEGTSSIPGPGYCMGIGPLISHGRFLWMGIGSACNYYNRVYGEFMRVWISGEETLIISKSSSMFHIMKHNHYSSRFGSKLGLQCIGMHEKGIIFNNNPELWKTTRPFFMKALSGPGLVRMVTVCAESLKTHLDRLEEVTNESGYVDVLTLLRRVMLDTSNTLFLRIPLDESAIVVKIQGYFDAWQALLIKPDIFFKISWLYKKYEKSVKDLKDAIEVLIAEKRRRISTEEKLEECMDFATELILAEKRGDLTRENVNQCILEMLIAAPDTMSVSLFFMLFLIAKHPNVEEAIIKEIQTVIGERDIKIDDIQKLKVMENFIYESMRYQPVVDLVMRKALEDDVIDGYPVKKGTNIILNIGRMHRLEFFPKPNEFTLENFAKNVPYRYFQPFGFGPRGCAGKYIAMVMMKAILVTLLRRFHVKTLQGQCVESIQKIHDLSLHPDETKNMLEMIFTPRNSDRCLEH

[9] = qHTS assay to identify aromatase inhibitors - cell viability counter screen (AID 743084);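 further: cells stimulated with testosterone during compound exposure; nearly all actives have a fitted effect of over 55% in size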
[10] = target: Aryl hydrocarbon receptor (Homo sapiens) (UniProt P35869); test: qHTS assay to identify small molecule that activate the aryl hydrocarbon receptor (AhR) signaling pathway (AID 743085);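 further: HG2L7.5c1 human HepG2 liver cells with stably integrated DRE-driven firefly reporter; series mostly up to about 70 µM; nearly all actives have a fitted effect of over 15% in size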
Chain of Aryl hydrocarbon receptor (Homo sapiens) (P35869 whole entry, looked up): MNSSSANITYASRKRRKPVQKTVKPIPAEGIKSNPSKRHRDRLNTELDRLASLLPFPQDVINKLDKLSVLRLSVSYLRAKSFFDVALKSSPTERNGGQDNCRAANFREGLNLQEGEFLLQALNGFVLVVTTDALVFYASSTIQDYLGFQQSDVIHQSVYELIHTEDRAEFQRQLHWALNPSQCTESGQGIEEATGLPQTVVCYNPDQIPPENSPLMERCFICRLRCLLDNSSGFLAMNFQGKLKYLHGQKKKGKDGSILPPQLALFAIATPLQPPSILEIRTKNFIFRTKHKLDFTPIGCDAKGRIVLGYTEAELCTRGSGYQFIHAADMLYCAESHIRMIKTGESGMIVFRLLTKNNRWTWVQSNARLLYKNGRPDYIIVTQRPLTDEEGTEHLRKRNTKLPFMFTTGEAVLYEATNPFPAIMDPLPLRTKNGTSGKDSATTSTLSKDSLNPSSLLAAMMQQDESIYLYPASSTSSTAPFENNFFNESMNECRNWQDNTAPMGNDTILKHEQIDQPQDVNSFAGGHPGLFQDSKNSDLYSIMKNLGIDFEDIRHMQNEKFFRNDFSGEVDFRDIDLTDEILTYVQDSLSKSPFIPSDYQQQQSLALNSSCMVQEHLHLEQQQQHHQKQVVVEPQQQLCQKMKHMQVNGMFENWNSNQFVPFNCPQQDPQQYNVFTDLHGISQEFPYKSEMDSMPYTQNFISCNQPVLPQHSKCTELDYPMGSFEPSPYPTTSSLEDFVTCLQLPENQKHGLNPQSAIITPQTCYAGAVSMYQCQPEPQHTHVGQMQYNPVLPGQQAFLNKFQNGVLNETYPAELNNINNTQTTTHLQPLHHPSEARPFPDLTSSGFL
Outline: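 Cell line HG2L7.5c1 (human hepatoma, 20× DRE-luc). Plated, 5 h 37C, compound/DMSO added, 24 h 37C. CellTiter-Fluor 30 min 37C → fluorescence; then ONE-Glo 30 min RT → luminescence.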

[11] = qHTS assay to identify small molecule that activate the aryl hydrocarbon receptor (AhR) signaling pathway - cell viability counter screen (AID 743086);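 further: HepG2 liver cells carrying the AhR DRE luciferase reporter; series mostly up to about 70 µM; nearly all actives have a fitted effect of over 45% in size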
Outline: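 Cytotoxicity counter screen: CellTiter-Fluor signal (30 min, 37 C) in 4000 HepG2 cells/well carrying the DRE-luciferase reporter, following 24 h compound exposure at 37 C.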

[12] = target: Peroxisome proliferator-activated receptor gamma (Homo sapiens) (UniProt P37231); test: qHTS assay to identify small molecule agonists of the peroxisome proliferator-activated receptor gamma (PPARg) signaling pathway (AID 743094; active means well fitted activation curve with a large enough effect in the signal ratio in the repeat runs, not every such curve was filed as active; the % refers to the signal ratio)
Chain of Peroxisome proliferator-activated receptor gamma (Homo sapiens) (P37231 whole entry, looked up): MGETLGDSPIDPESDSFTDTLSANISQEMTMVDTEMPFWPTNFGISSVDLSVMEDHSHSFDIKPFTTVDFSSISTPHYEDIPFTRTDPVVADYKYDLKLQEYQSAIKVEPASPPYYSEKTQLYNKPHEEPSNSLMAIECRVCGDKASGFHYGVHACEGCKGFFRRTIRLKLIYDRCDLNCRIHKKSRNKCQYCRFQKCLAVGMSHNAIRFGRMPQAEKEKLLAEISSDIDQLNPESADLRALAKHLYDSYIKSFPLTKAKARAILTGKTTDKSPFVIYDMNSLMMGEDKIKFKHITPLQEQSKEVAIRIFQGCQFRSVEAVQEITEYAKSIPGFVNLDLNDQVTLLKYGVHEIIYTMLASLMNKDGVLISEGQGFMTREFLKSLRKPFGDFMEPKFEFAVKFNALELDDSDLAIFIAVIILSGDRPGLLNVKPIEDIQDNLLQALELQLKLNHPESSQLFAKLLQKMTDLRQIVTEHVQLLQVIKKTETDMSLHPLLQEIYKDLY
Outline: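 Cell-based bla reporter, HEK293H background, PPARg-driven UAS. Pre-incubation 5 h, 37C, 5% CO2. Compound 17 h, 37C. Substrate 1 h RT; fluorescence.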

[13] = qHTS assay to identify small molecule antagonists of the peroxisome proliferator-activated receptor gamma (PPARg) signaling pathway - cell viability counter screen (AID 743194); further: nearly all actives have a fitted effect of over 55% in size
Outline: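 Viability was measured as CellTiter-Glo luminescence in GeneBLAzer PPARg UAS-bla HEK293H cells. These cells had been exposed 17 h at 37 C to compounds together with rosiglitazone at 50 nM final, with the beta-lactamase readout taken in the same wells.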

[14] = qHTS assay for small molecule agonists of the antioxidant response element (ARE) signaling pathway - cell viability counter screen (AID 743203; calls by dose curve; further: nearly all actives have a fitted effect of over 55% in size)
Outline: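 Measured in the same wells as the beta-lactamase ARE reporter, this read-out is CellTiter-Glo luminescence from HepG2 ARE-bla cells given compounds for 16 hrs.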

[15] = qHTS assay for small molecule activators of the heat shock response signaling pathway - cell viability counter screen (AID 743209); further: nearly all actives have a fitted effect of over 50% in size
Outline: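 Same-well multiplex: after 2.5 h room-temperature incubation with LiveBLAzer B/G substrate and fluorescence reading, CellTiter-Glo reagent was added to HSE-bla HeLa cells that had received compound for 5 h at 37 C; luminescence read after 30 min.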

[16] = qHTS assay for small molecule activators of the heat shock response signaling pathway (AID 743210; active means well fitted activation curve with a large enough effect in the signal ratio in the repeat runs, with a control signal flat, not every such curve was filed as active; the % refers to the signal ratio; further: series mostly up to about 63 µM)
Outline: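 Compound exposure lasted 5 h at 37 C in HeLa cells carrying a heat-shock-element-driven beta-lactamase reporter. Read-out: fluorescence intensity after 2.5 h room-temperature loading with LiveBLAzer B/G FRET substrate.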

[17] = qHTS assay to identify small molecule antagonists of the thyroid receptor (TR) signaling pathway (AID 743065)
Outline: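 Antagonism measured as loss of luciferase signal in GH3 cells stably carrying a TRE-luciferase reporter, co-treated with compound and T3 (1 nM final) for 23.5 h at 37 C. Viability was read in the same well by CellTiter-Fluor.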

[18] = qHTS assay for small molecule agonists of the antioxidant response element (ARE) signaling pathway (AID 743202; active means well fitted activation curve with a large enough effect in the signal ratio in the repeat runs, not every such curve was filed as active; the % refers to the signal ratio)
Outline: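 After 16 hours of compound treatment at 37 C, HepG2 cells with a stably integrated ARE-driven beta-lactamase reporter were loaded 2 hours at room temperature with LiveBLAzer B/G FRET substrate and fluorescence intensity measured.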

[19] = target: Peroxisome proliferator-activated receptor gamma (Homo sapiens) (UniProt P37231); test: qHTS assay to identify small molecule antagonists of the peroxisome proliferator-activated receptor gamma (PPARg) signaling pathway (AID 743191; calls by dose curve; further: series mostly up to about 63 µM; nearly all actives have a fitted effect of over 30% in size)
Outline: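 Beta-lactamase reporter under UAS control in HEK293H PPARg-bla cells; compound treatment 17 h at 37C. Read-out: fluorescence intensity after 1 h room-temperature incubation with LiveBLAzer B/G FRET substrate.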

Measured: Potency

N=C(N)c1ccc2cc(OC(=O)c3ccc(N=C(N)N)cc3)ccc2c1
inactive: [1] | [2] | [3] | [4] | [5] | [6] | [7] | [8] | Aromatase (Homo sapiens) | [9] | [10] | [11] | [12] | [13] | [14] | [15] | [16]

Cc1[nH]c(=O)c(C#N)cc1-c1ccc2nccn2c1
inactive: [1] | [17] | [2] | [4] | [8] | [11] | [13] | [18] | [14] | [15] | [16]

Nc1c[n+](N2CCOCC2)no1
inactive: [1] | [2] | [3] | [5] | [6] | [7] | [8] | Aromatase (Homo sapiens) | [9] | [10] | [11] | [13] | [14] | [15] | [16]

CC(C)=CCCC(C)CC(=O)O (configuration not stated)
inactive: [1] | [17] | [2] | [4] | [8] | Aromatase (Homo sapiens) | [10] | [11] | [18] | [14] | [15] | [16]

CC(C)(O)C#CC(C)(C)O
inactive: [1] | [2] | [3] | [4] | [5] | [6] | [7] | [8] | Aromatase (Homo sapiens) | [9] | [10] | [11] | [12] | [18] | [14] | [15] | [16]

C[N+](C)(C)CCCCCC[N+](C)(C)C
inactive: [1] | [17] | [2] | [4] | Aromatase (Homo sapiens) | [9] | [10] | [11] | [13] | [18] | [14] | [16]

CC(=O)CC(C)(C)C1CCCCC1
inactive: [1] | [2] | [3] | [4] | [5] | [6] | [7] | [8] | Aromatase (Homo sapiens) | [9] | [10] | [11] | [19] | [18] | [14] | [15] | [16]

N[C@H]1CN(c2c(F)cc3c(=O)c(C(=O)O)cn(C4C[C@H]4F)c3c2Cl)CC12CC2 (some centres not stated)
inactive: [1] | [2] | [3] | [4] | [5] | [6] | [7] | Aromatase (Homo sapiens) | [9] | [10] | [11] | [12] | [13] | [14] | [15] | [16]
